Experimental data as given in PubChem BioAssay (Tox21).
Results filed as inconclusive are left out. Calls of active or inactive are those of the source. Unless noted, calls come from the whole dose curve.

Legend:
[1] = qHTS assay to identify small molecule antagonists of the vitamin D receptor (VDR) signaling pathway - cell viability counter screen (AID 743225; active = well fitted curve in the direction sought with a large enough effect in the repeat runs; an effect the other way counts as inactive or inconclusive; note: % is set by controls: 0 for no effect and ±100 for the full control effect; nearly all actives have a fitted effect of over 50% in size)
Procedure, shortened: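 Same-well multiplex: following 16 h treatment of HEK 293T cells carrying a UAS-driven beta-lactamase reporter with compound and agonist (3 nM final), and a 2 h FRET substrate step, CellTiter-Glo was added and luminescence read after 30 min.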

[2] = qHTS assay to identify small molecule agonists of the NFkB signaling pathway - cell viability counter screen (AID 1159515); note: series mostly up to about 61 µM; % is set by controls: 0 for no effect and ±100 for the full control effect; nearly all actives have a fitted effect of over 55% in size
Procedure, shortened: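 Cells are seeded (2,000 NFkB-bla ME-180 per well), rested overnight, and dosed with DMSO-dissolved compounds for 5 hr at 37 C. Viability is then read by CellTiter-Glo luminescence after 30 min at room temperature.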

[3] = qHTS assay to identify small molecule agonists of the endoplasmic reticulum stress response signaling pathway (AID 1159516; active = well fitted activation curve with a large enough effect in the signal ratio in the repeat runs, not every such curve was filed as active; the % refers to the signal ratio; note: % is set by controls: 0 for no effect and ±100 for the full control effect)
Procedure, shortened: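 Cells are seeded at 1,500 per well and incubated overnight. Compounds in DMSO are added for 5 hr at 37 C, then beta-lactamase FRET substrate for 2 hr at room temperature, and fluorescence at 460 and 530 nm is measured.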

[4] = qHTS assay to identify small molecule agonists of the endoplasmic reticulum stress response signaling pathway - cell viability counter screen (AID 1159517);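 note: HeLa cells carrying an ER stress response element beta-lactamase reporter; series mostly up to about 61 µM; % is set by controls: 0 for no effect and ±100 for the full control effect; nearly all actives have a fitted effect of over 50% in size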
Procedure, shortened: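 Steps: seed 1,500 ESRE-bla HeLa cells per well; incubate overnight at 37 C, 5% CO2; add compounds in DMSO for 5 hr; run FRET substrate 2 hr RT; add CellTiter-Glo, wait 30 min, read luminescence.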

[5] = qHTS assay to identify small molecule agonists of the AP-1 signaling pathway - cell viability counter screen (AID 1159525); note: nearly all actives have a fitted effect of over 55% in size
Procedure, shortened: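 Same-well cytotoxicity counter screen of the Tox21 10K library in ME-180 cells. The readout is ATP-dependent luminescence after 5 h compound treatment. Data are normalised to DMSO and tetra n-octyl ammonium bromide controls.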

[6] = qHTS assay to identify small molecule agonists of the AP-1 signaling pathway (AID 1159526); note: % is set by controls: 0 for no effect and ±100 for the full control effect
[7] = qHTS assay to identify small molecule agonists of the RXR signaling pathway - cell viability counter screen (AID 1159529; active = well fitted curve in the direction sought with a large enough effect in the repeat runs; an effect the other way counts as inactive or inconclusive; note: series mostly up to about 77 µM; % is set by controls: 0 for no effect and ±100 for the full control effect; nearly all actives have a fitted effect of over 50% in size)
Procedure, shortened: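 Counter screen: CellTiter-Glo luminescence. Cells: RXR-alpha-UAS-bla HEK 293T. Medium: 2% charcoal-stripped FBS. Treatment: 16 h, 37 C. Reagent incubation: 30 min, RT.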

[8] = qHTS assay to identify small molecule antagonists of the retinoid-related orphan receptor gamma (ROR-gamma) signaling pathway - cell viability counter screen (AID 1159520; active = well fitted curve in the direction sought with a large enough effect in the repeat runs; an effect the other way counts as inactive or inconclusive; note: nearly all actives have a fitted effect of over 50% in size; note: potency is the fitted concentration of half-maximal effect; for activity, negative = cytotoxicity: % is set by controls: 0 for no effect and ±100 for the full control effect)
Procedure, shortened: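 Tet-on ROR gamma CHO cells were given compounds for 2 hr, then doxycycline hyclate at 1 uM final, and incubated 16 hr at 37 C. Viability was measured as ATP content by CellTiter-Glo luminescence.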

[9] = molecular target: Nuclear receptor ROR-gamma (Homo sapiens) (UniProt P51449); assay: qHTS assay to identify small molecule antagonists of the retinoid-related orphan receptor gamma (ROR-gamma) signaling pathway (AID 1159521; active = well fitted curve in the direction sought with a large enough effect in the repeat runs; an effect the other way counts as inactive or inconclusive)
Procedure, shortened: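 Inducible-expression reporter assay: doxycycline (1 uM final) switched on RORγ in CHO cells bearing a ROR response element-luciferase construct, with test compounds present from 2 h beforehand. Decreased luminescence after 16 h defined antagonist activity.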

[10] = molecular target: Retinoic acid receptor RXR-alpha (Homo sapiens) (UniProt P19793); assay: qHTS assay to identify small molecule agonists of the RXR signaling pathway (AID 1159527); note: % is set by controls: 0 for no effect and ±100 for the full control effect; nearly all actives have a fitted effect of over 35% in size
Procedure, shortened: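 Compounds in DMSO were added to RXR-alpha-UAS-bla HEK 293T cells kept in 2% charcoal-stripped serum, and incubated 16 hr at 37 C with 5% CO2. Reporter signal came from a 2 hr B/G FRET substrate step.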

Sequence of Retinoic acid receptor RXR-alpha (Homo sapiens) (P19793 whole entry, looked up): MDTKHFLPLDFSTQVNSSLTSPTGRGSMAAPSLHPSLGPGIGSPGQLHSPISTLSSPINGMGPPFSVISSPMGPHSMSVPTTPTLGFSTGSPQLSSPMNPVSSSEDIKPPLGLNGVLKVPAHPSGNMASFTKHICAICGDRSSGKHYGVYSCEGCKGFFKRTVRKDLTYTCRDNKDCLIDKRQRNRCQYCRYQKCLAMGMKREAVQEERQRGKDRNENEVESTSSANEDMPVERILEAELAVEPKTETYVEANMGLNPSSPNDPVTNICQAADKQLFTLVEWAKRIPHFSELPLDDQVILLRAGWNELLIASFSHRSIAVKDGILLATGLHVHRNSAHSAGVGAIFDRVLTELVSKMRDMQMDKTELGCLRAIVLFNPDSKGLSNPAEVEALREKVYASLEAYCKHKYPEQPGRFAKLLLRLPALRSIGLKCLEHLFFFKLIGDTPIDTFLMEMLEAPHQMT

O=C(O)CC(=O)C(=O)O
inactive: Potency [1] | Potency [2] | Potency [3] | Potency [4] | Potency [5] | Potency [6] | Potency [7]

Cc1[nH]c(C)c(Cl)c(=O)c1Cl
inactive: Potency [1] | Potency [2] | Potency [3] | activity, negative = cytotoxicity [8] 3.57% [at 19 µM] | activity change, negative = inhibition [9] -2.21% [at 19 µM] | activation [6] -0.748% [at 15.8 µM]

C=CC1CC2C=CC1C2 (stereo not drawn)
inactive: Potency [1] | Potency [2] | Potency [3] | Potency [4] | Potency [5] | Potency [6] | Potency [10] | Potency [7]

CC(C)(CO)[N+](=O)[O-]
inactive: Potency [1] | Potency [2] | Potency [3] | Potency [4] | Potency [5] | Potency [6] | Potency [10] | Potency [7]

Nc1cccc([N+](=O)[O-])c1
inactive: Potency [2] | Potency [3] | Potency [4] | Potency [5] | Potency [6] | Potency [10] | Potency [7]

c1ccc(C(O[C@H]2CCCN(CCc3ccc4c(c3)OCO4)C2)c2ccccc2)cc1
inactive: Potency [1] | Potency [2] | Potency [3] | Potency [4] | Potency [7]

COCCCN1CCC(NC(=O)c2cc(Cl)c(N)c3c2OCC3)CC1
inactive: Potency [1] | Potency [2] | Potency [3] | Potency [4] | Potency [5] | Potency [6] | Potency [7]

CCOC(=O)Cc1cccc2ccccc12
inactive: Potency [2] | Potency [3] | Potency [4] | Potency [5] | Potency [6] | Potency [10] | Potency [7]

Nc1ncn([C@H]2C[C@H](O)[C@@H](CO)O2)c(=O)n1
inactive: Potency [1] | Potency [2] | Potency [3] | Potency [4] | Potency [5] | Potency [7]

c1cc(CCCc2ccncc2)ccn1
inactive: Potency [1] | Potency [2] | Potency [3] | Potency [4] | Potency [5] | Potency [6]

CCCCCCCN
inactive: Potency [1] | Potency [2] | Potency [3] | Potency [8] | Potency [5] | Potency [6] | Potency [10] | Potency [7]

CCOCC(O)COc1ccc(NC(=O)CC[S+](C)C)cc1 (stereo not drawn)
inactive: Potency [2] | Potency [3] | Potency [8] | Potency [6] | Potency [10] | Potency [7]

COc1cc2nc(N3CCN(C(=O)C4COc5ccccc5O4)CC3)nc(N)c2cc1OC (stereo not drawn)
inactive: Potency [1] | Potency [2] | Potency [3] | Potency [8] | Potency [5] | Potency [6] | Potency [10]

CCCCCCc1ccc(-c2ccc(C#N)cc2)cc1
inactive: Potency [1] | Potency [2] | Potency [3] | Potency [8] | Potency [5] | Potency [6]

Nc1ccc(N)c2c1C(=O)c1ccccc1C2=O
active: Potency [8] 21.7 µM
inactive: Potency [1] | Potency [2] | Potency [3] | Potency [5] | Potency [6]

O=C(O)c1ccc(S(=O)(=O)O)cc1C(=O)O
inactive: Potency [2] | Potency [3] | Potency [8] | Potency [5] | Potency [6] | Potency [10] | Potency [7]

O=C(c1ccc(F)cc1)C1CCN(CCn2c(=S)[nH]c3ccccc3c2=O)CC1
inactive: Potency [1] | Potency [2] | Potency [3] | Potency [5] | Potency [7]

C[N+]1(C)CCC(OC(=O)C(O)(c2ccccc2)C2CCCC2)C1 (stereo not drawn)
inactive: Potency [1] | Potency [2] | Potency [3] | Potency [8] | Potency [5] | Potency [6] | Potency [7]

CC(C)O.CC(C)O.CCOC(=O)/C=C(\C)O.CCOC(=O)/C=C(\C)O.[Ti]
inactive: Potency [1] | Potency [2] | Potency [3] | Potency [8] | Potency [5] | Potency [6] | Potency [7]

CCOC(=O)c1cccnc1
inactive: Potency [1] | Potency [2] | Potency [3] | Potency [8] | Potency [5] | Potency [6] | Potency [10] | Potency [7]

CCCCc1nc2cccnc2n1Cc1ccc(-c2ccccc2-c2nnn[nH]2)cc1
inactive: Potency [1] | Potency [2] | Potency [3] | Potency [8] | Potency [5] | Potency [6]

CCC(=O)O[C@]1(C(=O)CCl)[C@@H](C)C[C@H]2[C@@H]3CCC4=CC(=O)C=C[C@]4(C)[C@@]3(F)[C@@H](O)C[C@@]21C
inactive: Potency [1] | Potency [2] | Potency [3] | Potency [8] | Potency [5] | Potency [6] | Potency [10] | Potency [7]
